Test results: the supplement of paper PMC13380429
Unmarked numbers belong to inactive results.

System: Vero E6 infected with SARS-CoV-2
Assay: inhibition of SARS-CoV-2 cytopathic effect; higher = more antiviral protection, active = above 15
Conditions: 833.33 nM; 48 h

Row | SMILES | inhibition of SARS-CoV-2 cytopathic effect [%]
1 | Cc1ccc(C(=O)c2ccc(CC(=O)O)n2C)cc1 [tolmetin] | -0.39
2 | COc1cccc(-c2cc(=O)c3ccccc3o2)c1N | -3.58
3 | CC(=O)O[C@]1(C(C)=O)CC[C@H]2[C@@H]3C=C(C)C4=CC(=O)CC[C@@H]4[C@H]3CC[C@@]21C [nomegestrol-acetate] | 1.28
4 | O=C1CN(/N=C/c2ccc([N+](=O)[O-])o2)C(=O)N1 [nitrofurantoin] | 0.55
5 | COc1cc2nccc(Oc3ccc(NC(=O)Nc4ccc(F)cc4F)c(F)c3)c2cc1OC | 4.37
6 | CS(=O)(=O)N(Cc1ccco1)C[C@@H](O)Cn1c2ccccc2c2ccccc21 | 0.77
7 | C/C=C1\[C@H]2C=C(C)C[C@]1(N)c1ccc(=O)[nH]c1C2 [(-)-Huperzine A] | -0.65
8 | CC(=O)N(O)C/C=C/c1cccc(Oc2ccccc2)c1 | -0.73
9 | CCOC1O[C@H]([C@@H](COCc2ccccc2)OCc2ccccc2)[C@H](OCc2ccccc2)[C@H]1O (stereo not given in full) [tribenoside] | 0.08
10 | CCS(=O)(=O)N1CCN(c2ccc(Nc3ncc(C(N)=O)c(NC4CC4)n3)cc2)CC1 | 2.08
11 | Cc1ccc(-c2ncc[nH]2)cc1NC(=O)c1ccc(OCc2ccccn2)cc1 | -4.18
12 | C[C@]12CC[C@H](O)CC1=CC[C@@H]1[C@@H]2CC[C@]2(C)C(c3cccnc3)=CC[C@@H]12 [Abiraterone (CB-7598)] | 2.56
13 | CC(C)(C)c1ccc(O)cc1 [4-tert-butylphenol] | 2.45
14 | CC(=O)OCC(=O)[C@@]1(O)CC[C@H]2[C@@H]3CCC4=CC(=O)CC[C@]4(C)[C@H]3C(=O)C[C@@]21C [cortisone-acetate] | 0.49
15 | O=C1OC(OC(=O)c2cccnc2Nc2cccc(C(F)(F)F)c2)c2ccccc21 (stereo not given) [talniflumate] | 0.94
16 | N#Cc1ccc(N(Cc2ccc(Br)cc2)n2cnnc2)cc1 | 2.99
17 | NC(=S)N/N=C/c1coc2ccccc2c1=O.[Cl][Cu][Cl] | -0.55
18 | Cc1nc(C#Cc2ccnc(Cl)c2)c(C)n1-c1ccc(F)cc1 [basimglurant] | -1.39
19 | CCCCC(=O)O[C@H]1CC[C@H]2[C@@H]3CCc4cc(O)ccc4[C@H]3CC[C@]12C | -1.92
20 | C[N+](C)(C)CCOC(=O)CCC(=O)OCC[N+](C)(C)C [succinylcholine-chloride] | 0.85

Row | SMILES | inhibition of SARS-CoV-2 cytopathic effect [%]
21 | Cc1cc(C)cc(OCC2CNC(=O)O2)c1 (stereo not given) [metaxalone] | 1.04
22 | CC(C(=O)O)c1ccc(C(=O)c2cccs2)cc1 (stereo not given) [suprofen] | -2.28
23 | Cc1cccc(C)c1NC1=NCCCS1 [xylazine] | -1.24
24 | CC1=C(C(=O)O)N2C(=O)[C@@H](NC(=O)[C@H](N)c3ccc(O)cc3)[C@H]2SC1 [cefadroxil] | -2.49
25 | N=C(NCc1ccc(Cl)cc1)SCCCc1c[nH]cn1 [clobenpropit] | 1.78
26 | N#Cc1ccccc1-c1cc(-c2ccccn2)cn(-c2ccccc2)c1=O [Perampanel] | -0.14
27 | C/C(=C\c1csc(C)n1)[C@@H]1C[C@@H]2O[C@]2(C)CCC[C@H](C)[C@H](O)[C@@H](C)C(=O)C(C)(C)[C@@H](O)CC(=O)N1 [ixabepilone] | -6.58
28 | COc1ccc2c(Oc3ccc(NC(=O)c4c(C)n(CC(C)(C)O)n(-c5ccccc5)c4=O)nc3)ccnc2c1 | -1.35
29 | COC(=O)C1=CCCN(C)C1 [arecoline] | -1.35
30 | COc1cc([S+](C)[O-])ccc1-c1nc2cccnc2[nH]1 (stereo not given) [sulmazole] | -1.34
31 | O=C(O)CCN(O)C(=O)CCCCCCCCC1CC1 | 4.48
32 | N=C1N[C@H]2[C@H](CS[C@H]2CCCCC(=O)O)N1 [2-iminobiotin] | -2.01
33 | Cc1cc(O)ccc1Cl [chlorocresol] | 1.63
34 | CC(C)(Oc1ccc(CCNC(=O)c2ccc(Cl)cc2)cc1)C(=O)O [bezafibrate] | 0.02
35 | O=C(O)C1=CCNCC1 [isoguvacine] | 3.23
36 | Cc1ccnc(NS(=O)(=O)c2ccc(N)cc2)n1 [sulfamerazine] | -0.16
37 | O=C1C=CC(=O)C2=C1C1c3ccccc3C2c2ccccc21 | 2.43
38 | CCOC(=O)Nc1cc(-c2ccc(C)c(NS(C)(=O)=O)c2)nn2c(C)nnc12 [bromosporine] | -0.48
39 | CC(C)(Cc1ccc2ccccc2c1)NC[C@@H](O)COc1cccc(Cl)c1C#N | 2.49
40 | O=C(NCCCCCCNC(=O)ON=C1CCCCC1)ON=C1CCCCC1 | 2.74
